# From PubChem BioAssay AID1259422 (The Scripps Research Institute Molecular Screening Center, 2018)
# Screen size: about 640,000 compounds; about 9,300 (1.5%) were called active. What follows is part of a selection rich in actives, with near analogues and random picks from the rest. Values without a mark were called inactive. Cut-off read from the data, not from the text of the source: active = inhibition above about 32%; inactive = the rest.
# Test: TEAD-YAP interaction inhibition, primary screen, TEAD-YAP interaction inhibitor project, luminescence, HEK-TIYL cells (AID 1259422);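 note: 0% = median of test compound wells and 100% = reference inhibitor wells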
# Settings: TEAD-Gal4/YAP UAS-luciferase luminescence, at 9.12 µM, hits give high values
row,SMILES,inhibition
1,Cc1ccc(-c2cc(C(=O)OCC(C)C)c3cccc(C)c3n2)cc1,3.59%
2,CNC(=O)c1ccccc1Nc1ccnc(Nc2ccc(N3CCOCC3)cc2)c1,8.21%
3,Cc1ccccc1C1=NN2C(=N)/C(=C/c3c(C)nn(-c4ccccc4)c3Cl)C(=O)N=C2S1,-14.8%
4,Cc1c(C(c2ccc3c(c2)OCCO3)c2c(C)n(C)n(-c3ccccc3)c2=O)c(=O)n(-c2ccccc2)n1C,1.2%
5,CCOc1ccc(/C=N/NC(=O)c2cc(-c3cccs3)[nH]n2)cc1,-4.12%
6,Cc1ccc(N2CCN(c3ncnc4c3cnn4-c3ccccc3)CC2C)cc1 (stereo unspecified),9.96%
7,Cc1c(C(=O)N2CCN(Cc3ccc4c(c3)OCO4)CC2)sc2ncn(CC(=O)Nc3cccc(C(F)(F)F)c3)c(=O)c12,-1.1%
8,CN(C)c1cccc(Nc2nc(NCCN3CCOCC3)c3ncn(-c4ccccc4)c3n2)c1,3.8%
9,O=C(CNC1=NCCCCC1)c1ccc(-c2ccccc2)cc1,-23.5%
10,O=C(CSc1nc2ccccc2s1)N1N=CCC1c1ccccc1 (stereo unspecified),51.5% (active)
11,CCOc1ccc2nc(NC(=O)C3CC3)sc2c1,-49.8%
12,CCN1C(=O)/C(=C\c2ccc(OC)cc2)SC1=S,6.61%
13,CCOc1ccc(-c2cn(-c3ccc(OC)cc3)c(SCC(=O)Nc3ccccc3C)n2)cc1,-24.2%
14,c1ccc(-c2ncn[nH]2)c(Nc2ccnc(Nc3ccc(N4CCOCC4)cc3)c2)c1,44% (active)
15,Cn1ncc([N+](=O)[O-])c1C(=O)Nc1ccc2nc(NC(=O)C3CCCCC3)sc2c1,66.2% (active)
16,COc1cc(NC(=O)c2ccccc2)c(C(=O)O)cc1OC,7.96%
17,CCOC(=O)c1sc2ncn(CC(=O)Nc3cccc(C(F)(F)F)c3)c(=O)c2c1C,0.34%
18,COc1ccc(NC(=S)NNS(=O)(=O)c2ccc(NC(C)=O)cc2)cc1,43.9% (active)
19,Cc1cccc(C)c1NS(=O)(=O)c1ccc2c(c1)oc(=O)n2C,-6.37%
20,COC(=O)c1c(NC(=O)c2cc3ccccc3oc2=O)sc2c1CCCC2,-7.92%
21,CN1CCN(C(=O)c2cc(-c3cccs3)n(CC(=O)N3CCC(O)CC3)n2)CC1,-2.96%
22,O=C(O)c1ccc(N2C(=O)c3cccc4cccc(c34)C2=O)cc1O,9.06%

row,SMILES,inhibition
1,Cc1ccc(-n2ncc(C(=O)O)c2-n2cccc2)cc1,1.07%
2,COc1ccc(CCNC(=O)CSc2cn(C)c3ccccc23)cc1OC,-1.21%
3,O=C(NCc1ccccn1)c1cc(=O)c2ccccc2o1,0.58%
4,COCCNC(=O)Cn1cnc2c(nnn2-c2ccc(Cl)cc2)c1=O,2.42%
5,COCCC(=O)NC(C)c1nnc2n1CCN(Cc1ccc(C)cc1)CC2 (stereo unspecified),10.5%
6,COc1cc(NC(=O)c2sc3ncn(Cc4ccccc4Cl)c(=O)c3c2C)cc(OC)c1OC,0.99%
7,COc1ccc(CC(=O)Nc2ccc(-c3cn4c(C)csc4n3)cc2)cc1,-12.5%
8,Fc1ccccc1CSc1nc(NCC2CCCO2)c2ccccc2n1 (stereo unspecified),0%
9,Oc1c(C(Nc2ccccn2)c2ccc(OC(F)F)cc2)ccc2cccnc12 (stereo unspecified),70.2% (active)
10,O=C(c1cc(N2CCOCC2)nc2ccccc12)N1CCN(c2cccc(Cl)c2)CC1,-4.93%
11,CCCn1c(SCC(=O)Nc2nc(C)cs2)nnc1-c1ccccn1,12.5%
12,Cc1cc(C(=O)COC(=O)C(CC(C)C)NC(N)=O)c(C)n1Cc1cccs1 (stereo unspecified),66.1% (active)
13,O=C(NCCOc1ccccc1)c1ccc2nc(NCCN3CCOCC3)sc2c1,-44.4%
14,c1cn(-c2ccc(Nc3nc4ncnc(NC5CC5)c4[nH]3)cc2)cn1,45.5% (active)
15,CCOc1ccc(-c2nc(-c3cccc([N+](=O)[O-])c3)no2)cc1,-19.3%
16,Cc1ccc(OCc2nn3c(Cn4cnc5ccccc54)nnc3s2)cc1,32.3% (active)
17,O=C1C2C3C=CC(C3)C2C(=O)N1c1ccc(Oc2ccc(Br)cc2)cc1 (stereo unspecified),-3.86%
18,CCC(Oc1ccccc1)C(=O)NC(C)C (stereo unspecified),12.4%
19,CC(=O)c1cccc(-c2ccc(C(=O)NCCN3CCOCC3)s2)c1,-17.5%
20,COC(=O)CNC(=O)CC1C(=O)NCCN1Cc1ccc(F)cc1 (stereo unspecified),-2%
21,COC(=O)c1sc(NC(=O)c2ccncc2)c(C#N)c1C,-4%
22,Cc1cc2nn(-c3ccccc3)nc2cc1NC(=S)NC(=O)c1oc2ccccc2c1C,7.4%

row,SMILES,inhibition
1,NC(=O)C(=O)N/N=C/c1cn(-c2ccccc2)nc1-c1cccs1,-10.6%
2,COc1ccccc1NC1=NC(c2ccc(Cl)cc2)N=C(N)N1 (stereo unspecified),40.4% (active)
3,OC(CN1CCN(c2ccccc2F)CC1)Cn1nnnc1-c1ccccc1 (stereo unspecified),2.32%
4,Cc1cccc(Oc2ccc(NC(=O)c3cc(-c4ccccc4)nc4ccc(C)cc34)cc2)c1,-0.69%
5,Cc1ccc(Nc2nc3nonc3nc2NNc2ccccc2)cc1Cl,-9.84%
6,CC(=O)Nc1cccc(-c2nc3cccnc3s2)c1,-43.1%
7,COc1cc(Nc2nc(NCc3cccnc3)c3ncn(-c4ccsc4)c3n2)cc(OC)c1OC,30.7%
8,O=C(NNc1nc(-c2cc3ccccc3oc2=O)cs1)c1ccccc1,-15%
9,Cc1ccc(N=C2NC(=O)/C(=C\c3ccc(-c4ccccc4[N+](=O)[O-])o3)S2)c(C)c1,-2.23%
10,COc1cc(Br)cc(/C=N\NC(=O)c2ccc(C)nc2)c1O,35.4% (active)
11,CC(=O)Nc1nc(-c2ccc(C)c(C)c2)cs1,-61.1%
12,C[C@@H]1CN(C(=O)C2CC23CCN(Cc2coc4ccccc4c2=O)CC3)C[C@H](C)O1 (stereo partly specified),-6.72%
13,Cc1cccc(NC(=O)CC2SC(=Nc3ccccc3)NC2=O)c1 (stereo unspecified),3.61%
14,COc1ccccc1Nc1nc(-c2cc3cccc(OC)c3oc2=O)cs1,58% (active)
15,O=C(NC1CC1)C1CCN(C(=O)c2sccc2-n2cccc2)CC1,0.5%
16,CN1CCN(c2ccc(-c3cc(Nc4ccc(N5CCOCC5)cc4)nc(N)n3)cc2)CC1,64.9% (active)
17,C=CCOC(=O)c1sc(N2C(=O)C(=O)/C(=C(/O)c3ccccc3)C2c2ccc(C)cc2)nc1C (stereo unspecified),7.19%
18,Cc1ccc(Nc2nc3nonc3nc2Nc2ccccc2F)cc1,69.4% (active)
19,O=C(Nc1sc2c(c1C(=O)O)CCCC2)c1cc2ccccc2o1,50.1% (active)
20,Cc1cc(C(=O)N2CCN(c3cccc(Cl)c3)CC2)ccc1[N+](=O)[O-],3.11%
21,O=C(c1cc(-c2ccccc2Cl)on1)N1CCCCC1,0.6%
22,Cc1cccc(C(=O)Nc2ncc3c(n2)CC(C)(C)CC3=O)c1,-0.47%
